Screening results (PubChem)
Rows were chosen to be rich in hits. Some 1.4% of all compounds tested hit in one or more screens of this group.
PrP 5UTR inh: inhibition of PrP 5' UTR reporter expression | AID 488862 | hit rate 0.35% among 340,000 | cell-based PrP 5' UTR mRNA reporter, plate reader | inhibition, % (concentration not given with the values); in the data active means inhibition above about 52%; further: 0 = median of the neutral control wells
PrPC TRFRET: inhibitors of human cell surface prion protein PrPC; hit rate 0.43% among 370,000; TR-FRET read-out; P04156; inhibition, % at 13.8 µM; in the data active means inhibition above about 24%; further: 0% = median of the test wells and 100% = reference compound wells
Vc quorum ag: induces V. cholerae light production without autoinducers. V. cholerae BH1578 lux reporter, luminescence, 6 h. activation, % at 18.7 µM. hit rate 0.16% among 350,000. AID 588436; in the data active means activation mostly above about 9.7%, no sharp cut-off; inconclusive means no clear call, values can overlap the other calls; inactive means mostly below about 3.7%
SSB-PriA inh: blocks PriA binding to SSB C-terminal tail | AlphaScreen SSBct-PriA binding, biotinylated peptide | inhibition, % at 33 µM | hit rate 0.6% among 430,000 | AID 1272365; in the data active means inhibition mostly above about 37%, no sharp cut-off; inactive means mostly below about 20%;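 further: plate controls were negative control peptide for no effect and reference peptide for full effect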
FadD28 FP inh: blocks FadD28 binding to the bisubstrate probe; inhibition, % at 12.5 µM; hit rate 0.22% among 360,000; fluorescence polarization; in the data active means inhibition above about 8.5%, passing the limit was not always enough; inconclusive means no clear call, values can overlap the other calls
PrP 5UTR single: prion 5' UTR mRNA inhibition, cherry-pick retest; shares compounds with PrP 5UTR inh; cell-based prion protein 5' UTR reporter, plate reader; inhibition, % at 2.5 µM; hit rate 48% among 1,100; AID 504592; in the data active means inhibition above about 54%; inconclusive means no clear call, values can overlap the other calls
* = called active by the depositor; i = inactive; ? = inconclusive; nt = no result shown.

SMILES	PrP 5UTR inh	PrPC TRFRET	Vc quorum ag	SSB-PriA inh	FadD28 FP inh	PrP 5UTR single
Cc1c(Cl)cccc1Nc1n[nH]c(=S)s1	71.1*	-7.2	-1.1	1.3	2.1	-17.2
C[C@]12CC[C@H](O)C[C@H]1CC[C@@H]1[C@@H]2C[C@@H](O)[C@]2(C)[C@@H](C3=CC(=O)OC3)CC[C@]12O	59.0*	2.0	i	-4.1	-0.2	65.7*
COCCCn1c(=NC(=O)c2ccccc2)c(C#N)cc2c(=O)n3cccc(C)c3nc21	66.3*	-16.2	1.6	-2.6	-3.3	-16.9
CCN(CCCl)c1cc(CN(C)C)cc(NC(=O)c2ccc(C(=O)Nc3cc(CN(C)C)cc(N(CC)CCCl)c3)cc2)c1	95.1*	-3.7	nt	-3.5	-0.7	90.7*
COc1cccc2c1C(=O)c1c(O)c3c(c(O)c1C2=O)C[C@@](O)(C(=O)CO)C[C@@H]3O[C@H]1C[C@H](N)[C@@H](O)[C@H](C)O1	74.7*	nt	-2.8	45.8*	64.4*	87.4*
CNC(=O)c1c(NC(=O)c2ccc(C(=O)c3ccccc3)cc2)sc2c1CCCCC2	nt	nt	nt	-7.0	nt	nt
O=C(c1cc(S(=O)(=O)NCc2ccco2)ccc1Br)N1CCOCC1	79.2*	-1.4	i	-3.3	-2.3	12.9
Cc1cccc(OCCSc2nncn2C)c1	-27.4	0.8	i	-15.7	-4.5	nt
Clc1ccc(OCc2cn3cccnc3n2)c2ncccc12	-22.0	-8.4	i	1.8	-1.0	nt
O=C(NC1CCCCC1)c1cc(C(=O)c2ccccc2Br)c[nH]1	71.0*	0.8	-0.9	-8.5	-1.2	-13.1
CCC1=Nc2cc(C(=O)NCc3ccco3)ccc2Sc2ccc(C)cc21	69.2*	3.3	-0.2	5.1	-2.1	85.7*
CCOC(=O)c1c(C)[nH]c(C2=NNC(=NC3CC3)SC2)c1C	70.8*	nt	nt	17.3	2.3	53.6*
O=C(O)COCC(=O)N1CCN(c2cc(C(F)(F)F)nc3ccccc23)CC1	-34.3	3.8	-0.1	-3.7	-1.4	nt
O=C(Nc1nnc(-c2cccs2)s1)c1cccc(F)c1	74.1*	2.4	-0.4	-0.7	-3.4	-44.5
O=C(Nc1cc2ccccc2oc1=O)c1ccccc1	57.5*	-11.6	-0.2	-28.6	0.7	63.2*
Cc1csc(NC(=O)c2cn3ccccc3n2)n1	75.9*	0.7	-0.4	-10.7	-0.4	?
c1cc2c(cc1C1=NNC(=NC3CC3)SC1)OCCO2	90.8*	-5.2	-0.3	-1.2	-2.2	91.2*
COc1c(C)cc(C(=O)C2CCCN(C(=O)c3ccc4[nH]ccc4c3)C2)cc1C (stereo unspecified)	77.9*	-3.1	-0.3	2.0	-0.2	-0.3
O=c1oc(-c2ccccc2)cc2ccccc12	nt	1.5	-0.3	-18.0	-1.1	nt
COc1cc(C2c3cc4c(cc3CC3COC(=O)N32)OCO4)cc(OC)c1OC (stereo unspecified)	58.0*	7.1	i	-30.6	-3.1	90.9*
O=C(O)CSc1c(-c2ccccc2)[nH]c2ccccc12	-3.3	0.5	-1.4	15.9	-0.6	nt
CN(C)CCCNC(=O)c1cc(C(=O)c2ccccc2)c[nH]1	-7.8	-5.3	-0.9	4.9	0.1	nt
O=C(CN1C(=O)NC(c2ccccc2)(c2ccccc2)C1=O)NCc1ccccc1	-1.3	3.7	i	-19.2	-1.2	nt
O=C(CNS(=O)(=O)c1ccc([N+](=O)[O-])cc1)NN=Cc1ccc(O)cc1O	nt	nt	nt	3.2	nt	nt
CC(C)Nc1nnc(SCC(=O)c2c(N)n(Cc3ccccc3)c(=O)n(C)c2=O)s1	59.9*	-4.8	-2.8	-14.3	0.6	-6.8
SMILES	PrP 5UTR inh	PrPC TRFRET	Vc quorum ag	SSB-PriA inh	FadD28 FP inh	PrP 5UTR single
COc1ccc(OCCNC(=O)N2CCN(c3ccccc3)CC2)cc1	nt	nt	nt	-20.0	nt	nt
CCN=C1NN=C(c2cc(C)n(Cc3ccco3)c2C)CS1	83.4*	-0.2	-0.4	-5.9	-1.3	72.2*
COc1cc(C(=O)NCC(=O)N2CCOC(c3ccccc3)C2)cc(OC)c1OC (stereo unspecified)	nt	nt	nt	2.0	nt	nt
O=C(NN1C(=O)C2C3C=CC(C4CC34)C2C1=O)c1ccc(Br)cc1 (stereo unspecified)	58.1*	5.7	-0.6	4.0	-1.3	67.6*
CCOC(=O)c1cnn(-c2ccccc2)c1NC(=O)CN1CCOCC1	74.3*	4.1	i	-4.5	-1.7	-50.4
Cc1cc(C(=O)CSc2nncs2)c(C)n1-c1c(C)n(C)n(-c2ccccc2)c1=O	-18.8	-6.7	i	-1.2	-1.5	nt
COc1ccc(CNC(=O)COc2ccc(F)cc2)cc1	-20.4	2.8	-0.3	-1.2	-3.8	nt
CCCC1=Nc2cc(C(=O)NCCCOCC)ccc2Sc2ccccc21	57.6*	1.7	i	-1.9	-1.2	84.4*
CC(=O)N/C(=C\c1ccccc1)C(=O)OCc1ccccc1	71.5*	-3.1	-0.5	3.8	-1.6	-21.7
Cc1noc(C)c1CCC(=O)NC1CCC(Oc2nccnc2C#N)CC1 (stereo unspecified)	nt	nt	nt	-12.0	nt	nt
CCOC(=O)c1c(C)oc2c1c1c(c3ccccc32)OCN(Cc2cccnc2)C1	-61.0	nt	-3.8	-2.4	-1.2	nt
CCCOc1ccc(C(=O)C(c2ccccc2)N2CCOCC2)cc1 (stereo unspecified)	-21.9	4.0	2.8	-20.2	-0.6	nt
Cc1nnsc1C(=O)NCc1ccnc(-c2ccsc2)c1	nt	nt	nt	-7.0	nt	nt
COc1ccc(-c2nsc3c(N4CCCCC4C)ncnc23)cc1 (stereo unspecified)	87.3*	5.3	-0.5	-19.8	0.9	82.7*
COc1ccc(Oc2nccc(-c3ccc(F)cc3)c2C#N)cc1	76.4*	2.6	4.5	-9.4	-2.7	-47.2
O=C(/C=C/c1ccccc1)Nc1cccc(C(=O)O)c1	79.8*	0.3	1.5	-6.7	-2.3	81.7*
O=C(Nc1nnc(-c2ccc(Cl)cc2)o1)c1ccc([N+](=O)[O-])s1	nt	nt	nt	-4.0	nt	nt
Cc1ccc(/C=C2\SC(=S)N(CCCC(=O)NNC(=O)c3ccccc3O)C2=O)cc1	52.8*	0.0	-0.4	-1.7	-0.8	75.0*
CCCCOc1ccccc1-c1cc2c(SCC(=O)Nc3ccc4c(c3)OCO4)nccn2n1	nt	nt	nt	10.0	nt	nt
Cc1ccsc1/C=N/Nc1cccc(C(=O)O)c1	72.3*	-2.8	-3.6	nt	-0.9	67.7*
O=S(=O)(NCc1cc(-c2cccs2)n(C2CCCC2)n1)C1CC1	nt	nt	nt	-10.0	nt	nt
Cc1ccc(C(c2nnnn2CC2CCCO2)N2CCN(Cc3ccccc3)CC2)cc1 (stereo unspecified)	67.0*	-11.6	i	0.5	-0.3	2.3
O=C(NCc1nn(C2CCCC2)c(=O)c2ccccc12)c1cc(-c2ccco2)on1	nt	nt	nt	-1.0	nt	nt
Cc1ccc(CSc2ccc3nnc(CCNS(=O)(=O)c4ccccc4)n3n2)cc1	nt	nt	nt	-28.0	nt	nt
Cn1c(NCc2ccccc2)nc2cc(-c3ccccc3)sc2c1=O	nt	3.1	-0.3	nt	-1.3	nt
O=C(NCc1cccs1)C1CCCN(c2ccc(-c3ccccc3)nn2)C1 (stereo unspecified)	nt	nt	nt	-11.0	nt	nt
O=C(NCc1cnn2ccccc12)c1ccccn1	nt	nt	nt	-11.0	nt	nt
Cc1cc(C)n(-c2ccc(=O)n(CCNC(=O)COc3ccc(C)c(C)c3)n2)n1	nt	nt	nt	-10.0	nt	nt
COc1ccc(/C=N/NC(=O)c2[nH]c3ccc(Br)cc3c2-c2ccccc2)cc1	68.1*	7.5	i	i	-0.7	80.9*
